This is a sample that favours compounds with a hit; in the whole collection about 10% have one here.
CtBP-E1A blk – CtBP/E1A binding inhibition. AlphaScreen GST-E1A/His-CtBP binding, 1536-well; stronger effect = lower value. activity change, % (test concentration not listed). actives 0.49% (n = 340,000). AID 651724; in the data active = activity change below about -65%; inconclusive = mostly about -30% to -63%
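GST-E1A and His-tagged CtBP (125 nM each as 5X stock) were preincubated with pin-transferred compound for 2 h at 37 °C in the dark, then glutathione donor and nickel acceptor beads were added for 1 h before AlphaScreen reading.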
Six1-Eya2 blk – inhibitors of human Six1/Eya2 interaction | Q15475+O00167 | AlphaScreen GST-Six1/His-Eya2 binding, biochemical; stronger effect = lower value | activity change, % (test concentration not listed) | actives 0.56% (n = 360,000); in the data active = activity change below about -65%; inconclusive = mostly about -30% to -63%
Target sequence (O00167 whole entry, looked up): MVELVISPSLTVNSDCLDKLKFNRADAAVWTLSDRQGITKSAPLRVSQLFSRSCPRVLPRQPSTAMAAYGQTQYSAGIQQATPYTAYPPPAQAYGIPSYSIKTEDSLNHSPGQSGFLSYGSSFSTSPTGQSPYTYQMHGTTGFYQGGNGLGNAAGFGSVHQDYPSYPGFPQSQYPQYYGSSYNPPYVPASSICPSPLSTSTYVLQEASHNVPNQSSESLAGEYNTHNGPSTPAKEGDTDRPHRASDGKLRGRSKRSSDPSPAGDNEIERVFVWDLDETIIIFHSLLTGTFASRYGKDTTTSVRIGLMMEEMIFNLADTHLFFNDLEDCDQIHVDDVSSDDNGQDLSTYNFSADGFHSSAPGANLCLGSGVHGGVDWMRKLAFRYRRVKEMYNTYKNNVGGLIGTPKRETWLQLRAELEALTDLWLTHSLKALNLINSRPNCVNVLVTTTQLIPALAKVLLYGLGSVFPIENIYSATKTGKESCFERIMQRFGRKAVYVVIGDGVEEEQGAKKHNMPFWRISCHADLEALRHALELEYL
Target sequence (Q15475 whole entry, looked up): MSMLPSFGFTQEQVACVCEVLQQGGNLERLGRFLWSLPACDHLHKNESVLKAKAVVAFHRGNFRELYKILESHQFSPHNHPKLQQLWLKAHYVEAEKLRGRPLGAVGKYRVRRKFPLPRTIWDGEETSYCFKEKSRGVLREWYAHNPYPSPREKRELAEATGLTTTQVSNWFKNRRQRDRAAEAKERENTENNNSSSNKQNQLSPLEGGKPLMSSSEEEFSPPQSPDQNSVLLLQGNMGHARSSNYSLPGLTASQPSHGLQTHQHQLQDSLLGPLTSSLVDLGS
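Homogeneous AlphaScreen proximity assay pairing GST-Six1 with His-tagged Eya2 (added as 5X mix: 250 nM and 500 nM) in 50 mM Tris pH 8.0, 300 mM NaCl, 1 mM TCEP. Glutathione donor and nickel acceptor beads; 1 h, 37 °C, dark.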
JMJD2A Tudor inh – inhibitors of human JMJD2A Tudor domain; O75164; AlphaScreen JMJD2A-Tudor / H3K4me3 peptide binding; Potency, µM (top dose mostly 114 µM), usual class: inhibitors; actives 4.4% (n = 390,000); AID 504339; also: nearly all actives have a fitted effect of over 50% in size
HP1b chromo inh – HP1-beta chromodomain-methylated histone interaction inhibition; AlphaScreen HP1-beta / biotin-H3K9me3 peptide binding; P83916; Potency, µM (highest dose often 114 µM), usual class: inhibitors; AID 540317; actives 0.56% (n = 390,000); also: nearly all actives have a fitted effect of over 70% in size
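Compound inhibition of the preformed complex between 50 nM HP1-beta and 50 nM biotinylated H3K9me3 peptide was read by AlphaScreen. Buffer was PBS pH 7.4 with 0.01% Tween-20. Incubations ran 30 min at room temperature, with 10 ug/mL donor/acceptor beads.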
G9a block – G9a (human) methyltransferase inhibition. Q96KQ7. G9a H3K9 monomethylation, AlphaScreen, 2 h. Potency, µM (top dose mostly 102 µM), actives largely listed as inhibitors. actives 8.8% (n = 350,000); also: nearly all actives have a fitted effect of over 75% in size
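G9a (20 nM) was preincubated 15 min with compound, then reacted 2 h at room temperature with 500 nM biotin-H3K9 peptide and 20 µM SAM. Monomethyl-H3K9 detected by AlphaScreen using anti-H3K9me1 antibody.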
BAZ2B inh – BAZ2B (human) inhibition; AlphaScreen BAZ2B-H3K14Ac peptide displacement; Potency, µM (series often up to 114 µM), hits mostly inhibitors; actives 4.4% (n = 360,000); also: nearly all actives have a fitted effect of over 60% in size
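Multi-concentration screen (max 110 uM) measuring displacement of acetylated histone H3 peptide from BAZ2B by AlphaScreen, using 50 nM protein, 50 nM peptide and 10 ug/mL streptavidin donor plus Ni-chelate acceptor beads.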
Numbers stand for hits; - = inactive; ? = inconclusive; . = not tested or not shown; ! = not active in a repeat; [ ] = dose if it differs, or a comment. Unless noted, calls follow the shape of the dose curve; as a rule, active = well fitted inhibition curve with a large enough effect; inconclusive = small, poorly fitted or top-dose-only effect; inactive = no such curve, though single readings can be large or run the other way.

SMILES | CtBP-E1A blk | Six1-Eya2 blk | JMJD2A Tudor inh | HP1b chromo inh | G9a block | BAZ2B inh
COc1ccc(Nc2ncnc3c2cnn3-c2ccc(C)cc2C)cc1 | . | . | - | - | - | -
CCCC(=O)n1nc(-c2ccco2)nc1SCc1ccccc1 | - | - | - | - | - | -
Cc1cccc(-c2nc(N3CCN(c4ccc(F)cc4)CC3)c3ccccc3n2)c1 | . | . | - | - | - | -
CCOC(=O)N1CCN(c2cc(=O)n(-c3ccc(C)cc3)c(=O)[nH]2)CC1 | - | - | - | - | 50.1µM | .
COc1ccccc1-n1cc(-c2ccc(Cl)cc2)[nH]c1=O | - | - | - | - | 56µM | ?
S=c1[nH]nc(Cc2cccc3ccccc23)o1 | - | - | 79.4µM | - | 2.24µM | -
CCc1ccc(Nc2n[n+](C)c(-c3ccc(C(=O)O)cc3)s2)cc1 | . | . | . | . | -[12.7 µM] | -
ClCc1nc2ccccc2c2ccccc12 | - | - | - | - | 71µM | -
O=[N+]([O-])c1cc(-c2nc(-c3ccccc3)no2)ccc1N1CCOCC1 | . | . | - | - | - | -
COC(=O)c1scc(S(=O)(=O)C(C)C)c1N/N=C(\C#N)C(=O)c1ccc(Cl)cc1 | . | - | ? | - | 50µM | -
Cc1ccc(S(=O)(=O)N(C)C)cc1NC(=O)c1cc(-c2ccco2)nc2ccccc12 | - | - | ? | - | 40µM | ?
CCS(=O)(=O)N1CCN(c2cc3c(cc2[N+](=O)[O-])n(C)c(=O)n3C)CC1 | - | - | - | - | ? | 56µM
CN(C)C1C(=O)C(C(N)=O)=C(O)[C@@]2(O)C(=O)C3=C(O)c4c(O)ccc(Cl)c4[C@@H](O)C3C[C@@H]12 (stereo not given in full) | . | . | . | . | 35µM | .
c1ccc(-c2oc3ncnc(NCCCn4ccnc4)c3c2-c2ccccc2)cc1 | - | - | 56µM | ? | ? | 25µM
COC(=O)c1ccc2c(c1)NC(=O)c1ccccc1S2 | - | - | - | - | ? | -
C=CCOc1c(Br)cc(/C=C2/C(=O)ON=C2C)cc1OC | - | - | 20µM | - | 31.6µM | ?
CN1c2ccccc2C(C)(C)[C@]12C=Cc1cc(O)ccc1O2 | - | - | 56.2µM | ? | ? | 39.8µM
Cn1c(=O)c2cn3c(c2n(C)c1=O)C(c1ccccc1)CC(c1ccccc1)=N3 (stereo not given) | - | - | ? | - | 8.91µM | ?
CCOC(=O)c1noc2ncnc(N(CCC(=O)OC)c3ccccc3)c12 | . | . | - | - | - | -
COC(=O)C1=C(C)N(Cc2ccco2)C(=O)N[C@H]1c1ccccc1 | . | . | . | . | ? | -
Cc1c(NC(=O)CN2CC(C)OC(C)C2)c(=O)n(-c2ccccc2)n1C (stereo not given) | - | - | 11.2µM! | 56.2µM! | 15.8µM | 20µM
CCOc1c(C)cc(-c2ncccc2O)cc1C | - | - | 89.1µM! | - | - | -
CC/C(=C/c1sc2ccc(C)cc2[n+]1CCCS(=O)(=O)[O-])SC | - | - | - | - | 44.7µM | ?
COc1ccccc1NC(=O)Cn1cc(C(=O)c2ccncc2)c(=O)c2cc(C)ccc21 | . | . | - | - | - | -
CCOC(=O)C1=C(C)N(C)C(=O)C1CC(=O)O (stereo not given) | - | - | 56µM | - | - | -
SMILES | CtBP-E1A blk | Six1-Eya2 blk | JMJD2A Tudor inh | HP1b chromo inh | G9a block | BAZ2B inh
CC(C)OC(=O)c1c2c(n3ccccc13)C(=O)c1ccccc1C2=O | - | - | ? | ? | ? | 32µM
CCCCC/C=C\C\C=C/C=C/C=C/[C@@H](SC[C@H](N)C(=O)NCC(=O)O)[C@@H](O)CCCC(=O)O | . | . | . | . | - | .
C/C(=C\c1ccccc1)CN1CCN(c2ccccc2F)CC1 | - | - | 5µM | ? | ? | -
Cn1cc(C(=O)NCc2ccccc2)c(=O)c2cc(S(=O)(=O)N3CCCCCC3)ccc21 | . | . | - | - | - | -
COc1ccc(N2CCN(C(=O)c3ccc(S(=O)(=O)N4CCCCCC4)cc3)CC2)cc1 | - | - | ? | - | ? | -
O=c1c2sccc2n(Cc2cc(=O)n3ccccc3n2)c(=O)n1-c1cc(F)ccc1F | . | . | - | - | - | -
Cc1cc(-c2ccccc2)nc(SCC(=O)c2cccc([N+](=O)[O-])c2)n1 | - | - | - | - | - | ?
CC(C)CC1=C/C(=C/c2ccc(-c3ccccc3)o2)C(=O)O1 | - | ? | ? | ? | 13µM | 45µM
COc1ccc2[nH]c(=O)c(CNc3cc(C)ccc3C)cc2c1 | - | - | ? | - | ? | 50.1µM
CCOc1cc(/C=N/NC(=O)CSc2cccc3cccnc23)ccc1O | -74.0 | -65.9 | - | - | - | -
CC(=O)Nc1cccc2cc(S(=O)(=O)O)ccc12 | - | - | . | . | . | .
COc1cc(/C=C2\Oc3cc(O)ccc3C2=O)ccc1O | - | - | - | - | -[12.7 µM] | -
CCn1c(CSc2nc3ccccc3s2)nnc1SCC(=O)c1ccc(Cl)cc1 | - | - | ? | - | ? | -
Cc1ccccc1OCc1nc2ccc(S(=O)(=O)N3CCOCC3)cc2[nH]1 | - | - | ? | - | 3.5µM | ?
COc1ccc(-n2nnc(-c3nc(-c4cccs4)no3)c2N)cc1OC | . | . | - | - | - | -
Cc1cccc(-c2nc(C)c(CCNC(=O)C(=O)Nc3ccccc3C#N)s2)c1 | . | . | - | - | - | -
CCOC(=O)C(Cc1ccc(O)cc1)NC(=O)c1cc2c(cn1)[nH]c1ccccc12 (stereo not given) | - | - | . | . | . | .
FC(F)(F)c1ccc2c(c1)n(Cc1ccccc1)c1[n+]2CCCCC1 | - | - | ? | - | 28µM | ?
Cc1ccc(CNc2ccc(N3CCOCC3)c(C(=O)O)c2)s1 | - | - | - | - | -[12.7 µM] | -
COc1ccc(N2CCN(Cc3nc4c(c(=O)n(C)c(=O)n4C)n3CCc3ccccc3)CC2)cc1 | - | - | - | - | 7.94µM | -
O=C(Nc1ccccc1)c1cccc(S(=O)(=O)Nc2cccc(F)c2)c1 | . | . | - | - | - | -
COCCCNc1ncnc2onc(-c3ccc(F)cc3)c12 | . | . | - | - | - | -
CCCN(CCC)c1ccc(CC(=O)NC(C)Cc2ccccc2)cc1 (stereo not given) | - | - | ? | - | 10µM | ?
O=C(NC1=NCCS1)c1cccc(S(=O)(=O)N2CCCCC2)c1 | . | . | . | . | - | -
CN(C)S(=O)(=O)c1ccc2c(c1)N(CC(=O)Nc1ccc(OC(F)(F)F)cc1)C(=O)CS2 | . | . | - | - | - | -
Cc1nc(NC(=O)CCl)sc1C(=O)N(C)C | . | - | - | - | ? | -
CCCCCCOc1cccc(N)c1 | - | - | - | - | ? | -
CCN1CCN(C(=O)c2ccc3c(c2)N(Cc2cccc(F)c2)C(=O)c2ccccc2S3)CC1 | . | . | 79µM | - | ? | -
COc1ccc(S(=O)(=O)NCC(c2ccc(N(C)C)cc2)N2CCc3ccccc32)cc1 (stereo not given) | . | . | 22µM | ? | 13µM | ?
Oc1ccc(NCc2ccc(OCc3ccccc3Cl)cc2)cc1 | . | . | 50µM | ? | 3.2µM | ?
